# Compound activity (PubChem)
# RECQ1 inh-1: blocks DNA unwinding by human RECQ1; P46063; RECQ1 DNA unwinding, red fluorescence kinetic read; Potency, µM (highest dose often 57.3 µM), without a hit: at the top dose activity, negative = inhibition, usual class: inhibitors; 0.54% of 240,000 active; AID 2549;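 also: plate controls were vehicle for no effect and no enzyme for full effect; nearly all actives have a fitted effect of over 30% in size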
#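 RECQ1T1 50 nM; forked duplex (20 bp + 30-nt ss tails) 200 nM, ATP 2 mM final; pH 8.0, 2 mM MgCl2, 2.5 ug/ml poly(dI-dC); 15 min compound preincubation; discontinuous kinetic read over 2 h at RT.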
# ERG Ets-DNA blk: ERG Ets/DNA interaction inhibition. fluorescence polarization, His-ERG Ets domain / labelled DNA. 0.028% of 370,000 active. Potency, µM (doses to about 76.9 µM), inactives show at the highest dose FP activity, negative = inhibition, usual class: inhibitors. P11308. AID 624246; active = well fitted inhibition curve with a large enough effect in the polarisation, with a control signal flat; inconclusive = small, poorly fitted or top-dose-only effect, or effect the other way, or a change in a side signal; inactive = no such curve, though single readings can be large or run the other way; the % refers to the polarisation;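 also: polarization taken with two DNA probes labelled with fluorescein and Texas red; % of control where 0% means no effect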
#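 His-tagged ERG Ets domain (1 uM in the protein solution; 300mM KCl, 50mM Tris-HCl, 1mM EDTA, 1mM DTT, pH 7.5) received compound, then a probe mix of 5 nM fluorescein-DNA and 100nM Texas-615-DNA. Fluorescence polarization was read for both dyes.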
# APEX1 inh: blocks human APE1 abasic DNA cleavage. recombinant APE1, TAMRA/BHQ-2 abasic DNA cleavage fluorescence. Potency, µM (top dose mostly 65.8 µM), without a hit: at the highest dose activity change, negative = inhibition, hits mostly inhibitors. 0.35% of 350,000 active. AID 2517;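 also: plate controls were vehicle for no effect and reference inhibitor for full effect; nearly all actives have a fitted effect of over 55% in size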
#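 APE1 at 0.75 nM preincubated 15 min at room temperature with compound. Reaction then started with 50 nM double-stranded THF-abasic substrate labelled with TAMRA/BHQ-2, and 525/598 nm fluorescence read kinetically. Activity taken as third-minus-first read difference, normalized to DMSO and NSC13755 controls.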
# GCN5L2 inh: inhibitors of human GCN5L2 histone acetyltransferase; GCN5L2 HAT assay, ThioGlo1 CoA-SH fluorescence; Potency, µM (titrated, usually from 58.9 µM), inactives show at the highest dose activity change, negative = inhibition, hits mostly inhibitors; 0.21% of 390,000 active; also: % is scaled to controls: 0 for no effect and ±100 for the full control effect
#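 Compounds, pin-transferred from DMSO stocks, meet 20nM GCN5L2 for 15 min before the reaction begins with H3(1-25) peptide (75uM) and acetyl-CoA (70uM). Thiol-reactive ThioGlo1 reports CoA release over 20 min at room temperature.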
# BLM inh: Bloom syndrome helicase (human) inhibition; recombinant BLM DNA unwinding, fluorescence dequenching; Potency, µM (titrated, usually from 56.1 µM), for inactives: at the highest dose activity change, negative = inhibition, hits mostly inhibitors; 0.2% of 350,000 active; AID 2528;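 also: plate controls were vehicle for no effect and no enzyme for full effect; nearly all actives have a fitted effect of over 35% in size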
# WRN helicase inh: WRN helicase (human) inhibition. Potency, µM (series often up to 114 µM), for the others: top-dose activity change, negative = inhibition, most hits filed as inhibitors. WRN helicase unwinding, fluorescent forked duplex, kinetic. 0.46% of 360,000 active; also: % is scaled to controls: 0 for no effect and ±100 for the full control effect; nearly all actives have a fitted effect of over 55% in size
# Target sequence (Q14191 whole entry, looked up): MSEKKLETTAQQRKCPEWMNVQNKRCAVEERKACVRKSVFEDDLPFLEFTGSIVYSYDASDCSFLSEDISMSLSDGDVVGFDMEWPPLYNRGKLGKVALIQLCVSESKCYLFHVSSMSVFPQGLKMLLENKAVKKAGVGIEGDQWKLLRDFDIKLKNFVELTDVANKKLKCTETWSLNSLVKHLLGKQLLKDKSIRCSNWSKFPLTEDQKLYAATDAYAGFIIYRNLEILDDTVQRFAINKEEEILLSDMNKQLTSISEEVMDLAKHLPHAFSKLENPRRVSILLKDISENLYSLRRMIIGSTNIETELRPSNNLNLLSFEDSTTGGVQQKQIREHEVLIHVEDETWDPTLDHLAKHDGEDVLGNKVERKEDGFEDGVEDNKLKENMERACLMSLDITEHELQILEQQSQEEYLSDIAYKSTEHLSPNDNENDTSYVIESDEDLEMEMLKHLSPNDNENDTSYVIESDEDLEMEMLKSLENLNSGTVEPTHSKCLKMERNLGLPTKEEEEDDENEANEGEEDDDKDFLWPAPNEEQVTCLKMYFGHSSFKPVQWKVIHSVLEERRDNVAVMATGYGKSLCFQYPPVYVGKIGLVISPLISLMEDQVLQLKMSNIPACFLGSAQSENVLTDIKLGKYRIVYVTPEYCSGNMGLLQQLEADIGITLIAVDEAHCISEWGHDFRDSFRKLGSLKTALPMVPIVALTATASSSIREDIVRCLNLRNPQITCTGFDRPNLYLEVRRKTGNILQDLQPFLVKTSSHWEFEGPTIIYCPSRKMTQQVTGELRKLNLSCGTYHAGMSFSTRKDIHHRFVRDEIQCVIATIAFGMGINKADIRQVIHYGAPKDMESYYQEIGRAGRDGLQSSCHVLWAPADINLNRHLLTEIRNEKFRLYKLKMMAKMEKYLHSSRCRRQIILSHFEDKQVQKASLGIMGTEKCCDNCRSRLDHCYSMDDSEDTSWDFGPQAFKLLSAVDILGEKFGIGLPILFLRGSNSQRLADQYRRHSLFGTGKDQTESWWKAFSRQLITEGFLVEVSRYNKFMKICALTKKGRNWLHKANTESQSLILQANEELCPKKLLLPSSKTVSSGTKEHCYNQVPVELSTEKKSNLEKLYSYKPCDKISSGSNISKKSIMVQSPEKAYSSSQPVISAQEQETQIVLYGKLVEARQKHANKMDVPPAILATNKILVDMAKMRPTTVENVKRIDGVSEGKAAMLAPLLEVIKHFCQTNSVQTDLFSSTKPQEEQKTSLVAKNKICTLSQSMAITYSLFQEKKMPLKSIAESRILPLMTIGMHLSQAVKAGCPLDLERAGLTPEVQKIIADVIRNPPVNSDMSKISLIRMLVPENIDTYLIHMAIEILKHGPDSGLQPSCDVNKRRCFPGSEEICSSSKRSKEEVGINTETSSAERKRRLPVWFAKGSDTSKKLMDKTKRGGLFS
#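 WRN at 20 nM final was preincubated with compound for 15 min at room temperature; reaction started with 100 nM forked duplex oligonucleotide carrying fluorophore and quencher plus 2 mM ATP (final). Unwinding followed kinetically by red fluorescence (ex 525/em 598 nm).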
# RECQ1 inh conf: confirmation of human RECQ1 helicase inhibitors; shares compounds with RECQ1 inh-1; RECQ1 helicase DNA unwinding, fluorescence; Potency, µM (doses to about 229 µM), without a hit: top-dose activity change, negative = inhibition, usual class: inhibitors; 28% of 610 active; also: % is scaled to controls: 0 for no effect and ±100 for the full control effect; nearly all actives have a fitted effect of over 45% in size
# ADP FP counter: ADP displacement flagged in RECQ1 inhibitor counter-screen; AID 2711; 27% of 530 active; ADP fluorescence polarization displacement counterscreen; Potency, µM (highest dose often 228 µM), inactives show at the highest dose activity change, negative = inhibition, usual class: inhibitors; shares compounds with RECQ1 inh-1; also: % is scaled to controls: 0 for no effect and ±100 for the full control effect; nearly all actives have a fitted effect of over 45% in size
# RECQ1 inh-2: RECQ1 helicase inhibition confirmed, round 2. shares compounds with RECQ1 inh-1. recombinant RECQ1 DNA unwinding, red fluorescence. Potency, µM (titrated, usually from 119 µM), without a hit: at the top dose activity, negative = inhibition, actives largely listed as inhibitors. 15% of 1,100 active. AID 504841; also: % is scaled to controls: 0 for no effect and ±100 for the full control effect; nearly all actives have a fitted effect of over 50% in size
# An asterisk follows results filed as active; i = inactive; ? = inconclusive; . = no result shown; [ ] = another dose, or the depositor's remark. Compounds with a hit are over-represented: about 0.88% of the library has one in this group of screens. Unless noted, calls follow the shape of the dose curve; as a rule, active = well fitted curve in the direction sought with a large enough effect; inconclusive = small, poorly fitted or top-dose-only effect, or another doubt; inactive = no such curve, though single readings can be large; an effect the other way counts as inactive or inconclusive. Potency is read from the fitted curve at half-maximal effect.
SMILES,RECQ1 inh-1,ERG Ets-DNA blk,APEX1 inh,GCN5L2 inh,BLM inh,WRN helicase inh,RECQ1 inh conf,ADP FP counter,RECQ1 inh-2
COC(=O)c1c(C(=O)OC)c2cccc3cc(-c4ccccc4)c4ccc1c4n32,4µM*,0%,-6%,-11%,-13%,-1%,.,.,?
Cc1nn(-c2cccc(Cl)c2)c2nc(-c3ccco3)cc(C(=O)O)c12,-26%,-11%,-4%,-24%,5%,?,.,.,.
O=C(Cn1nc(C(=O)O)c2ccccc2c1=O)Nc1ccc2c(c1)C(=O)c1ccccc1C2=O,i,.,-3%,?,-8%,.,?,112µM*,.
CC(=O)N(C)/C=C1\Sc2ccccc2C1=O,?,0%,0%,?,-2%,-5%,.,.,-15%
N#CC1=C(SCC(=O)c2cc3ccccc3oc2=O)NC(=O)C(C#N)C12CCCC2 (centres undefined),?,12%,?,?,-16%,-6%,.,.,-8%
COc1cc2cc3c(N)c(C(=O)NCc4ccco4)sc3nc2cc1OC,?,?,?,-19%,-24%,?,.,.,?
COc1ccc2c(c1)O[C@@H](c1cccc(C(F)(F)F)c1)[C@H](OC(=O)NS(=O)(=O)c1ccc(F)cc1)C2=O,0%,.,0%,.,0%,.,.,.,.
COC(=O)C(CC(=O)c1ccc(Br)cc1)n1nc(C)cc1C (centres undefined),.,1%,-2%,-20%,-1%,-6%,.,.,.
Cc1ccc(NC(=O)C2CCN(S(=O)(=O)c3c(C)noc3/C=C/c3ccco3)CC2)nc1,35µM*,2%,-5%,-9%,-5%,-26%,.,.,-11%
O=C1c2c(O)cc(O)cc2O[C@H](c2ccc(O)c(O)c2)[C@H]1O,?,-6%,?,0%,-4%,-8%[11.6 µM],.,.,.
Cc1cc(=O)c2c(O)c3c(O)cc(O)c4c5c(O)cc(O)c6c(O)c7c(=O)cc(C)c8c1c2c(c34)c(c65)c78,0.56µM*,.,3.2µM*,18µM*,20µM*,.,?,0.14µM*,.
O=C1S/C(=C\C=C\c2ccco2)C(=O)N1c1ccccc1,?,10%,28µM*,0%,-18%,-25%,.,.,-29%
Cc1c(Cl)c(C(F)F)nn1CC(=O)NC1C(=O)N2C(C(=O)O)=C(CSc3nnnn3C)CSC12 (centres undefined),-3%,7%,?,-8%,-1%,-12%[11.6 µM],-4%,?,.
CCCCCCc1c(C)c2c(cc(C)c3c(C)c(C)oc32)oc1=O,.,4%,.,-13%,-4%,.,.,.,.
O=C(CSc1nncs1)NC(=O)NCc1ccco1,-6%,-10%,?,-5%,-8%,-5%,.,.,.
C/C(=N\NC(=O)c1cccc(F)c1)c1ccc(NC(=O)Cc2ccccc2)cc1,.,9%,11%,1%,-3%,-8%,.,.,.
Cc1ccc(CNC(=O)c2ccc3c(O)c(S(=O)(=O)c4ccc(Cl)cc4)c(=O)[nH]c3c2)cc1,.,13%,.,-9%,5%,.,.,.,.
Cc1ccc(Nc2nc3ccccc3c3nnc(C)n23)c(C)c1,.,0%,.,1%,-3%,.,.,.,.
CCCOc1cccc(C(=O)Nc2ccc(-c3nc4ccccc4s3)c(Cl)c2)c1,.,7%,.,1%,-9%,.,.,.,.
CCc1cc(C(=O)c2ccc(OC)cc2)c(NC(=O)CCC(=O)O)s1,i,-5%,0%,-4%,-2%,-29%,8%,-15%,.
CCOC(=O)OCC1OC(C#Cc2ccccc2)C=CC1OC(=O)OCC (centres undefined),11%[11.5 µM],.,3%[12.4 µM],.,-2%[12.4 µM],.,.,.,.
Cc1c(Cl)cnc(NC(=O)COC(=O)c2ccc([N+](=O)[O-])s2)c1Cl,28µM*,-5%,?,-27%,-27%,?,.,.,10µM*
COc1cc(C(C)=O)ccc1COc1ccc(C(=O)OCC(=O)NC2CCS(=O)(=O)C2)cc1OC (centres undefined),32µM*,-5%,-3%,1%,0%,-7%,.,.,-9%
CN(C(=O)c1cccc(NC(=O)Cc2ccc(NC(=O)C3CCCN(C(=O)C4CCC4)C3)cc2)c1)C1CCCCC1 (centres undefined),.,9%,.,.,.,-2%,.,.,.
C[n+]1ccc(/C=C/c2ccc(Br)cc2)cc1,-6%,4%,0%,-21%,21%,-16%,.,.,.
SMILES,RECQ1 inh-1,ERG Ets-DNA blk,APEX1 inh,GCN5L2 inh,BLM inh,WRN helicase inh,RECQ1 inh conf,ADP FP counter,RECQ1 inh-2
N#C/C=C(/N)c1ccc(Br)cc1,?,-9%,-5%,-5%,-2%,-9%,.,.,7%
O=C(O)c1cc(-c2ccc(/C=C3/SC(=S)N(Cc4ccccc4)C3=O)o2)ccc1Cl,6.3µM*,?,?,-11%,-8%,?,?,.,.
Oc1c(I)cc(I)c2cccnc12,-3%,-18%,15%,-1%,-1%,.,.,.,.
Oc1c(Br)cc(Br)cc1/C=N/Nc1ccc(Cl)nn1,.,-11%,38%,-8%,-3%,18%[57.1 µM],.,.,.
Cc1cc(C)n(CC(=O)Nc2ccc(F)c(F)c2)c(=O)c1C#N,.,1%,.,-6%,1%,.,.,.,.
O=c1c2c(-c3ccco3)csc2nc(SCc2cn3cccnc3n2)n1-c1ccccc1,13µM*,-2%,-2%,-9%,-11%,56µM*,.,.,-22%
CCCCC1=CC2=CC(=O)C(C)(OC(=O)CC)C(=O)C2=CN1Cc1ccco1 (centres undefined),?,20%,?,-22%,-6%[12.4 µM],-12%[57.1 µM],.,.,-11%
Cc1cnc(CNc2cc(-c3ccccc3C(F)(F)F)ncn2)cn1,-8%,.,2%,-14%,-1%,.,.,.,.
